Reference: ChEMBL document CHEMBL2218924, “A broad activity screen in support of a chemogenomic map for kinase signalling research and drug discovery” (Biochem J, 2013)

Tests used:
[1] = biological target: Serine/threonine-protein kinase MRCK beta (Homo sapiens) (UniProt Q9Y5S2); conditions: at 1 µM
[2] = biological target: Serine/threonine-protein kinase MRCK beta (Homo sapiens) (UniProt Q9Y5S2); conditions: at 10 µM
[3] = biological target: Ribosomal protein S6 kinase alpha-5 (Homo sapiens) (UniProt O75582); conditions: at 1 µM
Ribosomal protein S6 kinase alpha-5 (Homo sapiens), sequence (O75582 whole entry, looked up): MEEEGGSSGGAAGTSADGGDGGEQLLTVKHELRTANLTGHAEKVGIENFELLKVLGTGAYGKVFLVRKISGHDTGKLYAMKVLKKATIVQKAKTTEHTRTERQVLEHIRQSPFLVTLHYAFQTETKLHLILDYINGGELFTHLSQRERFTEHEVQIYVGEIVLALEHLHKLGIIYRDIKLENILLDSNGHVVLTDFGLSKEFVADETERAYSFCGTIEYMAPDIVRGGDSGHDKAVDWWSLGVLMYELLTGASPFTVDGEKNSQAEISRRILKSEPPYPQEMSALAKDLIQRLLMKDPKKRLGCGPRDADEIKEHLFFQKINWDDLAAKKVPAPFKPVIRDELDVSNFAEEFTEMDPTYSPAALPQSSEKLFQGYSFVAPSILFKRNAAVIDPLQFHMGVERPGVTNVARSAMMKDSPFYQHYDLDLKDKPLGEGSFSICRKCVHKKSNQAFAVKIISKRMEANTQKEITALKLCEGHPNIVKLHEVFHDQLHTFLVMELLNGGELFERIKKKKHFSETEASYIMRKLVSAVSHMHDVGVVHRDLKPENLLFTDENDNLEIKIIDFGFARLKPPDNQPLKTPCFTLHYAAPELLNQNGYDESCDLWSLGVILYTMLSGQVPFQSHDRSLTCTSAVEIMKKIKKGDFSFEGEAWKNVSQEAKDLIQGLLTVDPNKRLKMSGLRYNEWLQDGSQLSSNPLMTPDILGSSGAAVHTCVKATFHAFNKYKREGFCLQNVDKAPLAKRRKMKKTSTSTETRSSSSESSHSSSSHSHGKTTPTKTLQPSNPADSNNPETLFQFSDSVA

[4] = biological target: Ribosomal protein S6 kinase alpha-5 (Homo sapiens) (UniProt O75582); conditions: at 10 µM
[5] = biological target: Ribosomal protein S6 kinase alpha-4 (Homo sapiens) (UniProt O75676); conditions: at 1 µM
Ribosomal protein S6 kinase alpha-4 (Homo sapiens), sequence (O75676 whole entry, looked up): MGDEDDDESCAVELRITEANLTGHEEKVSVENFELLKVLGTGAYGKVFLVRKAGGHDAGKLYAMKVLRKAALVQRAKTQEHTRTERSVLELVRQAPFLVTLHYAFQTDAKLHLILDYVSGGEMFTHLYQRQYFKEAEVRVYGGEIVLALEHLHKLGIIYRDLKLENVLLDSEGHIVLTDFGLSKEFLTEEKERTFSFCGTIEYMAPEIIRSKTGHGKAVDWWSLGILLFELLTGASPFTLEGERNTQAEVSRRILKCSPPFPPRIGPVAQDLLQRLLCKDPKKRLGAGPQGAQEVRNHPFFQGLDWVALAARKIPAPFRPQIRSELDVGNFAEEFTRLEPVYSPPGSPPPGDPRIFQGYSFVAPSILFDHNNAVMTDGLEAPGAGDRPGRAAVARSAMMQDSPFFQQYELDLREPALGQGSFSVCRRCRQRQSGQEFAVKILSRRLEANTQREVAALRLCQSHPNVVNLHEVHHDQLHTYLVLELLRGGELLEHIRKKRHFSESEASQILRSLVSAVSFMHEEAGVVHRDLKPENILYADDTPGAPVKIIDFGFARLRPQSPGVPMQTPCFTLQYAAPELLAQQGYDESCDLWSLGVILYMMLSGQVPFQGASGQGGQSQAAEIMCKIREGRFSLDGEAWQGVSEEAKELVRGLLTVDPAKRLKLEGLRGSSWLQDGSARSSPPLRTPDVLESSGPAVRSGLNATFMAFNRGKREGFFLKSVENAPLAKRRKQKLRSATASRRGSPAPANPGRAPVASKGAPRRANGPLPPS

[6] = biological target: Ribosomal protein S6 kinase alpha-4 (Homo sapiens) (UniProt O75676); conditions: at 10 µM
[7] = biological target: SRSF protein kinase 3 (Homo sapiens) (UniProt Q9UPE1); conditions: at 1 µM
SRSF protein kinase 3 (Homo sapiens), sequence (Q9UPE1 whole entry): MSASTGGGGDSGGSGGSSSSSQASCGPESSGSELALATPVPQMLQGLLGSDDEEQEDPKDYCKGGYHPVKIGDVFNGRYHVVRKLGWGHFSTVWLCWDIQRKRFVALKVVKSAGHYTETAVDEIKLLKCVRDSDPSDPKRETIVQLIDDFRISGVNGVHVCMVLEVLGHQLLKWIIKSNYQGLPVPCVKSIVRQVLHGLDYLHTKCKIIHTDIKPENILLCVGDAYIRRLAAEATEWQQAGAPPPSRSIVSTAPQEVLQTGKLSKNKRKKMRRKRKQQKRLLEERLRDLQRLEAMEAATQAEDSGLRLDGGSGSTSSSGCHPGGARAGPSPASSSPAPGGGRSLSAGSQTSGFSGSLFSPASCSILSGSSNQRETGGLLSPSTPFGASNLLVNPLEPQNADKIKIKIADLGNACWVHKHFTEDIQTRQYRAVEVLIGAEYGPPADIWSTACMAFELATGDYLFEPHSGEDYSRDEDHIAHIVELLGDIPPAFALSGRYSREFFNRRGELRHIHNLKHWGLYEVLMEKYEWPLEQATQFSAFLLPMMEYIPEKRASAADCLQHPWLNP

[8] = biological target: SRSF protein kinase 3 (Homo sapiens) (UniProt Q9UPE1); conditions: at 10 µM
[9] = biological target: T1, Serine/threonine-protein kinase 4 (Homo sapiens) (UniProt Q13043); conditions: at 1 µM
T1 sequence (whole entry): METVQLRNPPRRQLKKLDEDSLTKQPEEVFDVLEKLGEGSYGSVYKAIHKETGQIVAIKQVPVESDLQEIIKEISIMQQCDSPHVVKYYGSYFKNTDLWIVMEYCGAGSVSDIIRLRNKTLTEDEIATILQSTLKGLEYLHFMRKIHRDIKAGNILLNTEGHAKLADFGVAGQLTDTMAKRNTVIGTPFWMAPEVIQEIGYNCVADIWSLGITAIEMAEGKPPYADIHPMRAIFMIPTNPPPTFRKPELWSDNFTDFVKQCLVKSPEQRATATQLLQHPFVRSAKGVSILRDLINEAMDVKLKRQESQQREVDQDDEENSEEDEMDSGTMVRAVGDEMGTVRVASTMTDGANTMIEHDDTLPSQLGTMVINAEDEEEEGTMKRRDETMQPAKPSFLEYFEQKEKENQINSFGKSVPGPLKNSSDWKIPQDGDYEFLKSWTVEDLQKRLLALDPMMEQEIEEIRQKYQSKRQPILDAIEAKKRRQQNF

[10] = biological target: T1, Serine/threonine-protein kinase 4 (Homo sapiens); conditions: at 10 µM

Serine/threonine-protein kinase MRCK beta (Homo sapiens), sequence (Q9Y5S2 whole entry): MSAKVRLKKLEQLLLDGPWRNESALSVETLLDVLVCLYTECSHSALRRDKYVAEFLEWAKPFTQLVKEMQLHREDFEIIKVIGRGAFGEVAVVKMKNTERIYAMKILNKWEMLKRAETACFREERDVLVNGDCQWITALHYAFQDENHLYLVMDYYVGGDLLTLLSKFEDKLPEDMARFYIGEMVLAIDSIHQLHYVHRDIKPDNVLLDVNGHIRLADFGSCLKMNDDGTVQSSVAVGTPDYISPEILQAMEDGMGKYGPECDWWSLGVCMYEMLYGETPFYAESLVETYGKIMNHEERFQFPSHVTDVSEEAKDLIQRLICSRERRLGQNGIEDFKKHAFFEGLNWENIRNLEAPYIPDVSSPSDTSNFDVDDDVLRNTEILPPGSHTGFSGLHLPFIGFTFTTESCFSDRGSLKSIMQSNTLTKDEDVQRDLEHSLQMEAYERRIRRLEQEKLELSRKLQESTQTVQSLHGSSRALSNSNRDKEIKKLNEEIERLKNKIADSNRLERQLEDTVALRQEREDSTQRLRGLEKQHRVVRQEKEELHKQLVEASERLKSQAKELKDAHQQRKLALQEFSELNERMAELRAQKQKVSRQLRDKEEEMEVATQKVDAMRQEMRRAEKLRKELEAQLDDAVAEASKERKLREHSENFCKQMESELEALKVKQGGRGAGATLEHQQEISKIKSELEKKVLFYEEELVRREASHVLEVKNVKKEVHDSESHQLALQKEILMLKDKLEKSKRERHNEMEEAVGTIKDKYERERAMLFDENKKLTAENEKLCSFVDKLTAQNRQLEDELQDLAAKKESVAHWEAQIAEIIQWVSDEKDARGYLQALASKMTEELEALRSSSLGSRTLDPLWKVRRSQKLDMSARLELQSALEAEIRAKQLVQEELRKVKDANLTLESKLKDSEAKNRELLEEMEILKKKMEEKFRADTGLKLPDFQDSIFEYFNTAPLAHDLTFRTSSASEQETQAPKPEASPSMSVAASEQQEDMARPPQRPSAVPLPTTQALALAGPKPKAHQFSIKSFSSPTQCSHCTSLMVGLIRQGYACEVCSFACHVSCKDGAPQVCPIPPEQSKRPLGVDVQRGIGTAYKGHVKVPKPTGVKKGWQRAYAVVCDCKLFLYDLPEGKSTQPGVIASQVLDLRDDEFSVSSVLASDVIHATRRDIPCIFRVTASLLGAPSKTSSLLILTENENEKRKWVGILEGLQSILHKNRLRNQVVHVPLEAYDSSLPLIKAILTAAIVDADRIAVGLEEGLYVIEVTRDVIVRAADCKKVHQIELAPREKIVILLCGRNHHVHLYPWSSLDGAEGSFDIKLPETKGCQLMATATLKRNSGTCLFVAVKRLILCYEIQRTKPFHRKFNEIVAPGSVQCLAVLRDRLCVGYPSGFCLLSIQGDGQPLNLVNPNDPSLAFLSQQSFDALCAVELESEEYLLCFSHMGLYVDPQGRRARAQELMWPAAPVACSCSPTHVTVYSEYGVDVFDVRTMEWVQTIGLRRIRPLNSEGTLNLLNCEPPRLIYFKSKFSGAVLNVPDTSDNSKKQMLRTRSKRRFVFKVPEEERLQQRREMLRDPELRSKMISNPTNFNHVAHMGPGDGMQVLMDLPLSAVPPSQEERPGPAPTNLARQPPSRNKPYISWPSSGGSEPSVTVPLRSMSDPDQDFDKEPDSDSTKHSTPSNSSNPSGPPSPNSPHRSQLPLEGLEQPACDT

| SMILES | residual activity [1] [%] | residual activity [2] [%] | residual activity [3] [%] | residual activity [4] [%] | residual activity [5] [%] | residual activity [6] [%] | residual activity [7] [%] | residual activity [8] [%] | residual activity [9] [%] | residual activity [10] [%] |
| --- | --- | --- | --- | --- | --- | --- | --- | --- | --- | --- |
| C[C@@H](N)[C@H]1CC[C@H](C(=O)Nc2ccncc2)CC1 | 95 | 69 | 90 | 50 | 82 | 58 | 96 | 98 | 105 | 79 |
| Cn1nc2c3c(cccc31)C(=O)c1ccccc1-2 | 92 | 85 | 99 | 83 | 93 | 79 | 98 | 97 | 72 | 72 |
| O=C1NC(=O)/C(=C\c2ccc3nccnc3c2)S1 | 93 | 53 | 123 | 90 | 89 | 68 | 94 | 69 | 94 | 101 |
| COc1cc2ncnc(Nc3ccc(Oc4ccccc4)cc3)c2cc1OC | 99 | 114 | 137 | 129 | 89 | 135 | 105 | 81 | 99 | 93 |
| Cn1cc(/C=C2\C(=O)Nc3ccc(S(N)(=O)=O)cc32)c2ccccc21 | 83 | 87 | 86 | 54 | 56 | 41 | 103 | 25 | 13 | 11 |
| CCC(=O)Nc1ccc2ncnc(Nc3cccc(Br)c3)c2c1 | 89 | 77 | 113 | 112 | 94 | 116 | 94 | 84 | 91 | 95 |
| CC(C)n1cnc2c(NCc3ccccc3)nc(NCCCO)nc21 | 88 | 88 | 110 | 110 | 102 | 97 | 106 | 76 | 102 | 102 |
| O=C1Nc2cc(Br)ccc2/C1=C1/Nc2ccccc2/C1=N\O | 83 | 87 | 72 | 78 | 60 | 55 | 93 | 102 | 8 | -1 |
| CO[C@@H]1[C@H](N(C)C(=O)c2ccccc2)C[C@H]2O[C@]1(C)n1c3ccccc3c3c4c(c5c6ccccc6n2c5c31)C(=O)NC4 | 85 | 68 | 13 | 8 | 12 | 8 | 96 | 77 | 1 | 2 |
| N#CC(C#N)=C(N)/C(C#N)=C/c1ccc(O)cc1 | 96 | 84 | 122 | 92 | 91 | 85 | 119 | 82 |  |  |
| CC(=O)O/N=C1\C(=C2\C(=O)Nc3cc(Br)ccc32)Nc2ccccc21 | 96 | 91 | 99 | 85 | 100 | 74 | 96 | 102 | 50 | 23 |
| Ic1cccc(CSc2nnc(-c3ccncc3)o2)c1 | 87 | 82 | 95 | 82 | 65 | 53 | 90 | 92 | 106 | 101 |
| COc1cc2ncnc(N3CCN(C(=O)Nc4ccc(Oc5ccccc5)cc4)CC3)c2cc1OC | 83 | 87 | 113 | 104 | 93 | 123 | 109 | 79 | 85 | 88 |
| COc1cccc(-c2cc(=O)c3ccccc3o2)c1N | 102 | 95 | 104 | 117 | 94 | 98 | 109 | 110 | 86 | 114 |
| COc1ccc(C(=O)Nc2sc3c(c2C(N)=O)CCCC3)cc1OC | 89 | 74 | 123 | 88 | 91 | 99 | 104 | 93 | 92 | 95 |
| CO[C@H]1C[C@@H]2CC[C@@H](C)[C@@](O)(O2)C(=O)C(=O)N2CCCC[C@H]2C(=O)O[C@H]([C@H](C)C[C@@H]2CC[C@@H](O)[C@H](OC)C2)CC(=O)[C@H](C)/C=C(\C)[C@@H](O)[C@@H](OC)C(=O)[C@H](C)C[C@H](C)/C=C/C=C/C=C/1C | 95 | 104 | 123 | 110 | 87 | 105 | 105 | 88 | 93 | 97 |
| O=Nc1c(-c2c(O)[nH]c3ccccc23)[nH]c2ccccc12 | 106 | 103 | 61 | 21 | 32 | 4 | 85 | 46 | 8 | 2 |
| Nc1n[nH]c2nnc(-c3c(-c4ccccc4)nn4ccccc34)cc12 | 90 | 79 | 102 | 113 | 93 | 78 | 93 | 56 | 71 | 87 |
| Oc1n[nH]c2nnc(-c3c(-c4ccccc4)nn4ccccc34)cc12 | 88 | 83 | 109 | 111 | 92 | 87 | 98 | 73 | 72 | 96 |
| O=[N+]([O-])c1ccc(-c2nc(-c3ccc(F)cc3)c(-c3ccncc3)[nH]2)cc1 | 91 | 89 | 108 | 119 | 87 | 85 | 105 | 104 | 74 | 114 |

| SMILES | residual activity [1] [%] | residual activity [2] [%] | residual activity [3] [%] | residual activity [4] [%] | residual activity [5] [%] | residual activity [6] [%] | residual activity [7] [%] | residual activity [8] [%] | residual activity [9] [%] | residual activity [10] [%] |
| --- | --- | --- | --- | --- | --- | --- | --- | --- | --- | --- |
| CO[C@H]1[C@@H](OC)C[C@H](C)[C@@H](OC)C2=CC(=O)C=C(NC(=O)/C(C)=C/C=C/[C@H](OC)[C@@H](OC(N)=O)/C(C)=C/[C@@H]1C)C2=O | 97 | 77 | 115 | 97 | 92 | 104 | 116 | 84 | 101 | 108 |
| Oc1c2ccccc2c2c3c(cccc13)N=N2 | 90 | 95 | 93 | 69 | 76 | 36 | 90 | 82 | 52 | 21 |
| COc1ccc(OC)c2c(=S)c3ccccc3[nH]c12 | 88 | 95 | 93 | 122 | 100 | 89 | 103 | 79 | 74 | 99 |
| COc1ccc(S(=O)(=O)N(CCO)c2ccccc2CN(C)C/C=C/c2ccc(Cl)cc2)cc1 | 98 | 78 | 115 | 114 | 96 | 85 | 102 | 104 | 107 | 90 |
| CC[n+]1c(/C=C/N(C)c2ccccc2)n(-c2ccccc2)c2ccc(-c3nc4ccccc4s3)cc21 | 98 | 83 | 139 | 99 | 108 | 96 | 107 | 82 | 103 | 73 |
| O=C1NC(=O)c2c1c1c3ccccc3[nH]c1c1[nH]c3cc(Br)ccc3c21 | 85 | 85 | 94 | 84 | 87 | 76 | 92 | 86 | 92 | 38 |
| COc1cc2ncnc(Nc3ccc(O)c(Br)c3)c2cc1OC | 91 | 71 | 117 | 108 | 83 | 72 | 95 | 90 | 81 | 55 |
| O=C(Nc1cccc(Nc2nccc(Nc3cccc(C(F)(F)F)c3)n2)c1)C1CC1 | 103 | 88 | 114 | 89 | 89 | 89 | 105 | 89 | 110 | 92 |
| O=C1NC(=O)/C(=C/c2ccc3c(c2)OC(F)(F)O3)S1 | 106 | 85 | 133 | 112 | 105 | 97 | 100 | 74 | 100 | 107 |
| Nc1nc(Nc2ccc(S(N)(=O)=O)cc2)nn1C(=S)Nc1c(F)cccc1F | 8 | 3 | 81 | 70 | 19 | 21 | 37 | 12 | 0 | -3 |
| Oc1ccc(Nc2nc(-c3ccc(Cl)cc3)cs2)cc1 | 111 | 129 | 97 | 107 | 109 | 94 | 110 | 97 | 78 | 87 |
| COc1ccc(CNc2nc(N(CCO)CCO)nc3c2ncn3C(C)C)cc1 | 88 | 83 | 92 | 96 | 88 | 82 | 105 | 84 | 74 | 112 |
| O=C(O)c1ccc2c3c1cccc3c(=O)n1c3ccccc3nc21 | 93 | 93 | 98 | 93 | 95 | 84 | 97 | 48 | 83 | 72 |
| O=C1NC(=O)c2cc(Nc3ccc(F)cc3)c(Nc3ccc(F)cc3)cc21 | 79 | 64 | 128 | 93 | 97 | 91 | 106 | 84 | 92 | 100 |
| CC#CC(=O)Nc1cc2c(Nc3ccc(F)c(Cl)c3)ncnc2cn1 | 95 | 79 | 123 | 102 | 97 | 105 | 90 | 74 | 90 | 84 |
| Nc1cccc(-c2cc3c(Oc4cccc(O)c4)ncnc3[nH]2)c1 | 95 | 84 | 98 | 117 | 90 | 68 |  |  | 73 | 74 |
| Cc1cc(Nc2nc(-c3ccccc3)nc3ccccc23)n[nH]1 | 96 | 99 | 72 | 39 | 59 | 14 | 46 | 16 | 48 | 6 |
| Cc1nc2cc3nc(-c4cccs4)cnc3cc2n1C | 105 | 100 | 129 | 101 | 101 |  | 117 | 88 | 105 | 94 |
| Nc1ccc2ncnc(NCCc3ccc(Oc4ccccc4)cc3)c2c1 | 103 | 107 | 109 | 111 | 92 | 72 | 111 | 86 | 89 | 102 |
| Cc1cc2ncc(-c3ccccc3)nc2cc1C | 92 | 88 | 134 | 103 | 92 | 103 |  | 87 |  | 125 |
